These results are taken from PubChem BioAssay AID2284359 (EPA ToxCast).

Records with an inconclusive call do not appear. Active and inactive are the calls of the source. How the source made its calls: active means hit-call score of the fitted dose curve at least 0.9, where 1 is the maximum; inconclusive means response in the unintended direction; inactive means score below 0.9.

A short description of this assay: ATG_M_06_EcoTox2: Attagene TRANS-FACTORIAL EcoTox-2 HepG2 Assay for M06 Transcription Factor (Internal Marker). As for the experimental part: ATG_EcoTox2 is a cell-based, multiplexed assay created by modifying the existing Attagene TRANS-FACTORIAL system to include a panel of nuclear receptors from some or all the following species: human (Homo sapiens), african clawed frog (Xenopus laevis), rainbow trout (Oncorhynchus mykiss), japanese medaka (Oryzias latipes), and zebrafish (Danio rerio). The ECOTOX2-FACTORIAL format uses HepG2, a human liver cell line, with measurements taken at 24 hours after chemical dosing in a 24-well plate. ATG_M_06_EcoTox2 is one of 29 assay components calculated in the ATG_EcoTox2 assay. It is designed to make measurements of mRNA induction, a form of inducible reporter, as detected with fluorescence intensity signals by Reverse transcription polymerase chain reaction (RT-PCR) and Capillary electrophoresis technology.The assay endpoint ATG_M_06_EcoTox2 was analyzed in the positive analysis fitting direction relative to DMSO as the negative control and baseline of activity. Using a type of inducible reporter, measures of mRNA for gain-of-signal activity can be used to understand the background control at the transcription factor-level as they relate to the gene. Furthermore, this assay endpoint can be referred to as a secondary readout, because this assay has produced multiple assay endpoints where this one serves a background control function. To generalize the intended target to other relatable targets, this assay endpoint is annotated to the background measurement intended target family, where the subfamily is internal marker.
Human liver HepG2 cells are transiently transfected with multiple reporter transcription units (MRTUs) in 6-well plates using FuGene 6 reagent (Roche; 3 ml FuGene/1 mg DNA). The MRTU constructs are regulated by a cis-regulating element (promoter). Each RTU expresses a GAL4-UAS that regulates the transcription of a nearby target reporter gene sequence. A major difference between the CIS and TRANS system is that in CIS activities of endogenous TFs are measured, whereas the TRANS assay evaluates changes in activities of exogenous, chimeric NR-Gal4 proteins. […] At the end of 24 hour incubation, total RNA was isolated using TriZol reagent (Invitrogen). The isolated RNA is then reverse-transcribed using oligo(dT) primer and Mo-MLV reverse transcriptase (Invitrogen) with DNAse I (Ambion) treatment for 30 min. The one-tenth of the produced cDNA was amplified by PCR using Taq DNA polymerase (Invitrogen) and two reporter sequence-specific primers. The PCR products were fluorescently labeled by primer extension with 6-arboxyfluorescein (6-FAM) 5'-labeled reporter sequence-specific primer (2 min at 95 C, 20 s at 68 C and 10 min at 72 C) and these products were digested with 5U of HpaI (New England Biolabs) for 2h at 37 C. The fragments were purified using Qiaquick PCR columns (Qiagen), analyzed on an ABI 3130xL genetic analyzer (Applied Biosystems) with peak positions identified by using a set of X-rhodamine (ROX)-labeled MapMarker1000 molecular weight standards (BioVentures). The raw capillary electrophoresis data was processed using Attagraph software (Attagene).
For `C[C@]12C=CC(=O)C=C1CC[C@@H]1[C@@H]2C(=O)C[C@@]2(C)[C@H]1CC[C@]2(O)C(=O)CO`, the call was inactive.

As to `Cc1nc(-c2ccc(C(F)(F)F)cc2)sc1C(=O)NCc1ccc(OC(C)(C)C(=O)O)cc1`, the call was inactive.

For `Cc1c(C)c2c(c(C)c1O)CCC(C)(COc1ccc(CC3SC(=O)NC3=O)cc1)O2` (stereo unspecified), the compound was classed as inactive.

As for `CC(C)(Oc1ccc(Cl)cc1)C(=O)O`, the compound was classed as inactive.

Consider `CC(C)(Oc1ccc(CCNC(=O)c2ccc(Cl)cc2)cc1)C(=O)O`, for which the result was inactive.

As to `C=C(c1ccc(C(=O)O)cc1)c1cc2c(cc1C)C(C)(C)CCC2(C)C`, the outcome was inactive.

On to `CN(CCOc1ccc(CC2SC(=O)NC2=O)cc1)c1ccccn1` (stereo unspecified), for which the result was inactive.

With `CC(C)(Oc1ccc(C2CC2(Cl)Cl)cc1)C(=O)O` (stereo unspecified), the outcome was inactive.

In the case of `Cc1cccc(Nc2cc(Cl)nc(SCC(=O)O)n2)c1C`, the outcome was inactive.

Turning to `CC(C)OC(=O)C(C)(C)Oc1ccc(C(=O)c2ccc(Cl)cc2)cc1`, the outcome was inactive.

On to `CC(c1cc2ccccc2s1)N(O)C(N)=O` (stereo unspecified), for which the compound was classed as inactive.
